The nature of the assay: acridine orange displacement from DNA – biochemical, fluorescence polarization, cherry-pick, artefact control for RAD54 inhibitor project, dose response (AID 651673;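 further: polarization loss reports compound binding to salmon sperm DNA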). (In general: Polarisation of emitted light reports the rotation of a fluorescent probe.)

Some of the results follow. Active and inactive are the calls of the source.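 How the source made its calls: active means signal drop giving an AC50 within twice the top valid tested concentration of each sample (actives reach about 35 µM in these data); inactive means activity opposite to expected, plus the rest.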

Regarding `CN1CCN(c2cc(N3CCNCC3)ccc2[N+](=O)[O-])CC1`, the call was inactive.
